Columns and labels:
Experiment in all cases: DAPPL (digital affinity profiling via proximity ligation, sequencing); 10 mM Tris-HCl pH 7.5, 50 mM NaCl, 1 mM DTT, 4% glycerol, room temperature, 30 min; GST-TFs on glutathione beads, 16-mer random dsDNA library, 0.1% formaldehyde crosslink after washing; high values mean tight binding
FLI1 = molecular target: T1, FLI1 (Homo sapiens, UniProt Q01543 1-452); settings: protein: recombinant; tags: N-terminal GST; dsDNA, one strand shown
T1 sequence: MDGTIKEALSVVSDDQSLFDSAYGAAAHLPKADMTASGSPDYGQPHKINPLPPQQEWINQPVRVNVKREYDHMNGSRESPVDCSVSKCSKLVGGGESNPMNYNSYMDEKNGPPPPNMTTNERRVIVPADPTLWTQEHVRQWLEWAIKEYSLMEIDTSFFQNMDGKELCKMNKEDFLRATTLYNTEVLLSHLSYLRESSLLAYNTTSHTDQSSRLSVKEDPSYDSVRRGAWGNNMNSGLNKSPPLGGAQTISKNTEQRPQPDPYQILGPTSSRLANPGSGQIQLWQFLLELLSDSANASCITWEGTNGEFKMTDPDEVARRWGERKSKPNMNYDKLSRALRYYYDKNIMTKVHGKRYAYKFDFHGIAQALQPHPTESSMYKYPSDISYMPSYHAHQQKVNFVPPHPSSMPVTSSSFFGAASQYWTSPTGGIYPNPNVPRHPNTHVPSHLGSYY
In short: (§1)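 Binding signal is defined as a hexamer's read frequency for one factor over its frequency for the tag-only sample. To obtain reads, GST-fused human transcription factors were expressed in yeast, captured on glutathione beads, barcoded with DNA and pooled with that sample. Pools met 200 nmole of a 16-mer random double-stranded DNA library in Tris/NaCl/DTT/glycerol buffer for 30 min at room temperature before washing, 0.1% formaldehyde crosslinking, proximity ligation (BsaI/T4 ligase, 1 h, 37 °C), PCR and Illumina NextSeq500 sequencing.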

ELK1 = molecular target: T2, ELK1 (Homo sapiens, UniProt P19419 1-428); settings: protein: recombinant; tags: N-terminal GST; dsDNA, one strand shown
T2 sequence: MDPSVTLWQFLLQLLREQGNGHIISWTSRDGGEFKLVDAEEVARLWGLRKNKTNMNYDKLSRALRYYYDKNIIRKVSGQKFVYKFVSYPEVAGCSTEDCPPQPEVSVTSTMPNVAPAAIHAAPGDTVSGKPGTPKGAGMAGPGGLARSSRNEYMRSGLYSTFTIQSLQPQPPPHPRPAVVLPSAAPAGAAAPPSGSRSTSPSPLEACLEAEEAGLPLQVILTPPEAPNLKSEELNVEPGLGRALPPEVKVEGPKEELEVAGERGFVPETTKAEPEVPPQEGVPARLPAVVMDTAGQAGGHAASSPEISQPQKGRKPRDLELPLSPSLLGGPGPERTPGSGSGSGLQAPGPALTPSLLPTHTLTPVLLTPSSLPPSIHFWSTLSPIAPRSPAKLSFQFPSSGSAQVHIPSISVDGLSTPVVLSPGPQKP
In short: as §1

GABPA = molecular target: T3, GABPA (Homo sapiens, UniProt Q06546 1-454); settings: protein: recombinant; tags: N-terminal GST; dsDNA, one strand shown
T3 sequence: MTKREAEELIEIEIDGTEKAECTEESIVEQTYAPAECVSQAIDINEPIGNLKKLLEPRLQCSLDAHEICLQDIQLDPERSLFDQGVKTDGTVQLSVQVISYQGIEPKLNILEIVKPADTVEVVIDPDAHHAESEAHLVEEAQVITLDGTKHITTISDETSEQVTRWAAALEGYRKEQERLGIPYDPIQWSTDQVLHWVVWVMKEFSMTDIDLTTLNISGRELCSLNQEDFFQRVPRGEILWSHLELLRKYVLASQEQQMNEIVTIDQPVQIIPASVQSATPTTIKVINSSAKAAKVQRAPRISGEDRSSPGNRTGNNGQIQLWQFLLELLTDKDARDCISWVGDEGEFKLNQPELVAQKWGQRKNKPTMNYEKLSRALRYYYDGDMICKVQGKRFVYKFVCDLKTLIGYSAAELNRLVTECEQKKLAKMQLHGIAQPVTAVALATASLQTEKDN
In short: as §1

ERG = molecular target: T4, ERG (Homo sapiens, UniProt P11308 1-479); settings: protein: recombinant; tags: N-terminal GST; dsDNA, one strand shown
T4 sequence: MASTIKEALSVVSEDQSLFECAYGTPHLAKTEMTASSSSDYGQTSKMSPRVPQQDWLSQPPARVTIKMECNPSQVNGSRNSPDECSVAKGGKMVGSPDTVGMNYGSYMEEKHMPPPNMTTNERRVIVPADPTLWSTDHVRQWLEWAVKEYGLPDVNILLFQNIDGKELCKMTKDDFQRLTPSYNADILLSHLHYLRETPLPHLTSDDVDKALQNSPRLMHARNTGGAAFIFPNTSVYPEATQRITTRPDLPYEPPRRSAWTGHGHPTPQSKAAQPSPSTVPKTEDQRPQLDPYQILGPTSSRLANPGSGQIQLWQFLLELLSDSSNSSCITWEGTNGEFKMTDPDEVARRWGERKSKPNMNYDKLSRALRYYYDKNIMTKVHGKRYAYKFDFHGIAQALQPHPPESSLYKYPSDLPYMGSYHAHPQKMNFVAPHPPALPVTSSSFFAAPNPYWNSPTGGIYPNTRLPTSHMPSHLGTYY
In short: as §1

ELF1 = ELF1 (Homo sapiens, UniProt P32519 1-619); settings: protein: recombinant; tags: N-terminal GST; dsDNA, one strand shown
Chain of ELF1 (P32519 whole entry): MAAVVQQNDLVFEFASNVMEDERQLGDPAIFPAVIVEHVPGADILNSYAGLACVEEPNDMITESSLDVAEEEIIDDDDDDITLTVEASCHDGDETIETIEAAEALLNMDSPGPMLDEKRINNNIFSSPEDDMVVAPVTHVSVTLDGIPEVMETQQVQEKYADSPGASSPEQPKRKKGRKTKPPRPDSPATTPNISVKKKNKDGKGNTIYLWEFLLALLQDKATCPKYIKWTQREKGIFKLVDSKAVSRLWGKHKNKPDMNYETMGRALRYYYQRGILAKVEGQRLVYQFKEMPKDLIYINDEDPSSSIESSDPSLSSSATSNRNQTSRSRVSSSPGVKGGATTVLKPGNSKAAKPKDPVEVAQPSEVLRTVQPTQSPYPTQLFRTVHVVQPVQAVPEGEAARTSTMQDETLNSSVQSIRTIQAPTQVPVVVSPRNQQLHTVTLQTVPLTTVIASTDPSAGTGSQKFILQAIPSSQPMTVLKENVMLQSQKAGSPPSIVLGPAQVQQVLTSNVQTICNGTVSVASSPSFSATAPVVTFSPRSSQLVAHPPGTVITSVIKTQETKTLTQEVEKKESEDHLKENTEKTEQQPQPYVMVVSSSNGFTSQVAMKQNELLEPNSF
In short: as §1

EHF = molecular target: T5, EHF (Homo sapiens, UniProt Q9NZC4 1-300); settings: protein: recombinant; tags: N-terminal GST; dsDNA, one strand shown
T5 sequence: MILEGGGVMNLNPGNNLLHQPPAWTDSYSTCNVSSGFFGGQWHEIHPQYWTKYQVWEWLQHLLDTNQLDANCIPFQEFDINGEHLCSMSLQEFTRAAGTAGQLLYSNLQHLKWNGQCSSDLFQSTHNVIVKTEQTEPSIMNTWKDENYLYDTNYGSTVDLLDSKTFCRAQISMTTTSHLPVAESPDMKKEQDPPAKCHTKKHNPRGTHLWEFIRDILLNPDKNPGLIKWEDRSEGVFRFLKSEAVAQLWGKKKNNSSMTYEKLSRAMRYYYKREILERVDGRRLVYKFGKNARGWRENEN
In short: as §1

SPI1 = SPI1 (Homo sapiens, UniProt P17947 1-270); settings: protein: recombinant; tags: N-terminal GST; dsDNA, one strand shown
In short: as §1

SPIB = SPIB (Homo sapiens, UniProt Q01892 1-262); settings: protein: recombinant; tags: N-terminal GST; dsDNA, one strand shown
Chain of SPIB (Q01892 whole entry): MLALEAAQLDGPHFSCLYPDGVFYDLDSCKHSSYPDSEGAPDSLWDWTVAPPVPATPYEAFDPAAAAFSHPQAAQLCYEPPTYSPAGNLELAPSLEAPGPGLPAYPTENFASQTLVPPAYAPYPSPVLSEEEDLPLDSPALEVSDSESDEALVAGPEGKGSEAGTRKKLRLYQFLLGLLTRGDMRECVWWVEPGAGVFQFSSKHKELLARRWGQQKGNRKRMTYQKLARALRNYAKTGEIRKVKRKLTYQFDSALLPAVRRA
In short: as §1

ELK3 = molecular target: T6, ELK3 (Homo sapiens, UniProt P41970 1-407); settings: protein: recombinant; tags: N-terminal GST; dsDNA, one strand shown
T6 sequence: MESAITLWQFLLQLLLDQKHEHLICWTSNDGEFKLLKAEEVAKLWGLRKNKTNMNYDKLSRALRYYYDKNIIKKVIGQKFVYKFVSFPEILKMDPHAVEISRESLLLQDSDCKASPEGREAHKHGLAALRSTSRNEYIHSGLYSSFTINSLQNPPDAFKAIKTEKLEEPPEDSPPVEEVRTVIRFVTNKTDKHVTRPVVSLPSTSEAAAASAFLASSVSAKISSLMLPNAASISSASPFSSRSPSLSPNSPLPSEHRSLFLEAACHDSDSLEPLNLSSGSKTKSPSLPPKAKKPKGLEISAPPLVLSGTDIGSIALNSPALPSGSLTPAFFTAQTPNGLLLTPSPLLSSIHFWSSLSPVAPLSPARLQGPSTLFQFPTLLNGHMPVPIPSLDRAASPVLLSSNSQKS
In short: as §1

FEV = molecular target: T7, FEV (Homo sapiens, UniProt Q99581 1-238); settings: protein: recombinant; tags: N-terminal GST; dsDNA, one strand shown
T7 sequence: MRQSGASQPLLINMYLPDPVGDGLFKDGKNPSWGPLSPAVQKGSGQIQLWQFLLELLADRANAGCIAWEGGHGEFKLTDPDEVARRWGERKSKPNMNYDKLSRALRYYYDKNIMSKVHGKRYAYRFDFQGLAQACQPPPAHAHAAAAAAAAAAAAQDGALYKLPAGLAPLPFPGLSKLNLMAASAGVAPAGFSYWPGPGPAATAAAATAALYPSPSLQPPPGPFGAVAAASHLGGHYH
In short: as §1

ETV5 = ETV5 (Homo sapiens, UniProt P41161 1-510); settings: protein: recombinant; tags: N-terminal GST; dsDNA, one strand shown
Chain of ETV5 (P41161 whole entry): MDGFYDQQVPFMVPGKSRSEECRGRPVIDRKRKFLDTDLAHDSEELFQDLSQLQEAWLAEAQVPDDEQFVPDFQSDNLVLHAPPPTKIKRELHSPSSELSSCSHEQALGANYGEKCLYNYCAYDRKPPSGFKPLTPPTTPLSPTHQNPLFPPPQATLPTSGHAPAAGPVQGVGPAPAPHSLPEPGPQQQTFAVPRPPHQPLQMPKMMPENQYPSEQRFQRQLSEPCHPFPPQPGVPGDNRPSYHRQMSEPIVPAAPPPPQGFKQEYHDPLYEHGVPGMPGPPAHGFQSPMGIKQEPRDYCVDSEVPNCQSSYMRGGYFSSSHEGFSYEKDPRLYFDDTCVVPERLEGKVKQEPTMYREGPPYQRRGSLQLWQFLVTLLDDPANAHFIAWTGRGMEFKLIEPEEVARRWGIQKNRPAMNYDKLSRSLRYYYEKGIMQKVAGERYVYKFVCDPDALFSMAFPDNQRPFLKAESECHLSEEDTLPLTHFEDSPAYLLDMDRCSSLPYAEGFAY
In short: as §1

HSF1 = HSF1 (Homo sapiens, UniProt Q00613 1-529); settings: protein: recombinant; tags: N-terminal GST; chain copies: 3; dsDNA, one strand shown
Chain of HSF1 (Q00613 whole entry): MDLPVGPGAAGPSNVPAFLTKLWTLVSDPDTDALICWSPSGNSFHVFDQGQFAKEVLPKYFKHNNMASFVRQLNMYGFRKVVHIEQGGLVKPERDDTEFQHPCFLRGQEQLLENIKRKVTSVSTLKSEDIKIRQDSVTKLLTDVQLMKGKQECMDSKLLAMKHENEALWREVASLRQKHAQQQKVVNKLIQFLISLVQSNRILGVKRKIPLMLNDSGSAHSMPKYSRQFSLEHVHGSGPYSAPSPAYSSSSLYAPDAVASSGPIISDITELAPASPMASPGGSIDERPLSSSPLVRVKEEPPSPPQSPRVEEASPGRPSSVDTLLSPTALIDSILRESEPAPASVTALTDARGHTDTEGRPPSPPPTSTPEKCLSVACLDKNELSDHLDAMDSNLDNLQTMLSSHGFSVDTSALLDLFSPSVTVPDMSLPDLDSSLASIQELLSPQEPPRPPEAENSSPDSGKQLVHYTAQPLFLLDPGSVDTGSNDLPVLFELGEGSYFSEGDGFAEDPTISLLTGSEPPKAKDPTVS
In short: as §1

SPIC = molecular target: T8, SPIC (Homo sapiens, UniProt Q8N5J4 1-248); settings: protein: recombinant; tags: N-terminal GST; dsDNA, one strand shown
T8 sequence: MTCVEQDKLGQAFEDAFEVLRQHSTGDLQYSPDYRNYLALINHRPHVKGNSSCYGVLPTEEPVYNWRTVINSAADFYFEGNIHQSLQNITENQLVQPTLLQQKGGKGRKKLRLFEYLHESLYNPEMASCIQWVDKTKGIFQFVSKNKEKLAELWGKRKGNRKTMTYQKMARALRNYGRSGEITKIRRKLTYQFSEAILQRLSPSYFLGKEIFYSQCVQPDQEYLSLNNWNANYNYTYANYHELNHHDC
In short: as §1

ELF4 = ELF4 (Homo sapiens, UniProt Q99607 1-663); settings: protein: recombinant; tags: N-terminal GST; dsDNA, one strand shown
Chain of ELF4 (Q99607 whole entry): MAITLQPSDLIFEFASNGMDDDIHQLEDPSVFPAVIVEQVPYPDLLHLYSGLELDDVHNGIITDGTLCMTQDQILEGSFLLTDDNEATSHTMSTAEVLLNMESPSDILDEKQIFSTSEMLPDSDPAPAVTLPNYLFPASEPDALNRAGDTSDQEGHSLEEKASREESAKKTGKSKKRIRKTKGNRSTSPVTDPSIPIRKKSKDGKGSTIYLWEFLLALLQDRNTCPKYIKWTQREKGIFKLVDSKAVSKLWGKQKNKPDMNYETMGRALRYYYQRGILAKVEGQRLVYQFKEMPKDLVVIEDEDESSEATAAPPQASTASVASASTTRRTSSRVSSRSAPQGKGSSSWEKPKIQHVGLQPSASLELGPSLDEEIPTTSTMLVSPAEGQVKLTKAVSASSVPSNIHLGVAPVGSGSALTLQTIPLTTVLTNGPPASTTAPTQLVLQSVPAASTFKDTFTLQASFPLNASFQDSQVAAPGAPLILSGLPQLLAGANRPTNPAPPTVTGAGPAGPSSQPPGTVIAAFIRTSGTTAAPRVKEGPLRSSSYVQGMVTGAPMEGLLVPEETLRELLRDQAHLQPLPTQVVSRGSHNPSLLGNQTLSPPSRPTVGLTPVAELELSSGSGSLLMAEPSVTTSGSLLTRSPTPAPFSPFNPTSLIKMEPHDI
In short: as §1

ELK4 = molecular target: T9, ELK4 (Homo sapiens, UniProt P28324-2 1-405); settings: protein: recombinant; tags: N-terminal GST; dsDNA, one strand shown
T9 sequence: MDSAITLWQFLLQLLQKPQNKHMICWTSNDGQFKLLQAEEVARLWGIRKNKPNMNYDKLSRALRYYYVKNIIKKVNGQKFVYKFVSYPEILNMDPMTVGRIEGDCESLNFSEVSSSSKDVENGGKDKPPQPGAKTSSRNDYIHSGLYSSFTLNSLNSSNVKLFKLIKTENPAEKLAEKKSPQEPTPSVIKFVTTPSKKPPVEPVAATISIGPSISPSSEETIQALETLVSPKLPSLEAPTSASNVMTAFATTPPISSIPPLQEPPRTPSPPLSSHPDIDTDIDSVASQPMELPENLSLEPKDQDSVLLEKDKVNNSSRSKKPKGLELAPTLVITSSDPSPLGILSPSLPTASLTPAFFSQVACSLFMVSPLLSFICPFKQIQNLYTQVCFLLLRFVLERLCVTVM
In short: as §1

ETV2 = molecular target: T10, ETV2 (Homo sapiens, UniProt O00321 1-342); settings: protein: recombinant; tags: N-terminal GST; dsDNA, one strand shown
T10 sequence: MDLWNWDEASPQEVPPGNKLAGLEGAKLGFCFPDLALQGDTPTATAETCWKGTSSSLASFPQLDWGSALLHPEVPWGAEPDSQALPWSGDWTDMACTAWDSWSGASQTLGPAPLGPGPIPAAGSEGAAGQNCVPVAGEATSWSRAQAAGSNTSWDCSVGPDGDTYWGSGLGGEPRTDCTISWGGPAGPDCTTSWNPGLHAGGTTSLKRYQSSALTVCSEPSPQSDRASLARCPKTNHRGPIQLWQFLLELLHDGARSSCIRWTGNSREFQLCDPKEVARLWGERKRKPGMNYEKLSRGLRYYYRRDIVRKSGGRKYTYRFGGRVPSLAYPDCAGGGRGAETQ
In short: as §1

ELF3 = molecular target: T11, ELF3 (Homo sapiens, UniProt P78545 1-371); settings: protein: recombinant; tags: N-terminal GST; dsDNA, one strand shown
T11 sequence: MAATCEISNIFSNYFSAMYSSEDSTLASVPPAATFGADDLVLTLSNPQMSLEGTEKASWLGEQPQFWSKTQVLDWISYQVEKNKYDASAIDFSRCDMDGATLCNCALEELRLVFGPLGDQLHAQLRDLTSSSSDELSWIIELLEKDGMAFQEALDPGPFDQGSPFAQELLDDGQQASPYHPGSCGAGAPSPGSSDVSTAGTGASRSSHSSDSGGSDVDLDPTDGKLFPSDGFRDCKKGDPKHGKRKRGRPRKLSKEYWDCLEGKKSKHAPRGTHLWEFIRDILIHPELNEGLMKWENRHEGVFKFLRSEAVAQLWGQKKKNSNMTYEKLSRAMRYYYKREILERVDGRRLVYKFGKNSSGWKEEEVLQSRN
In short: as §1

CRX = CRX (Homo sapiens, UniProt O43186 1-299); settings: protein: recombinant; tags: N-terminal GST; dsDNA, one strand shown
Chain of CRX (O43186 whole entry): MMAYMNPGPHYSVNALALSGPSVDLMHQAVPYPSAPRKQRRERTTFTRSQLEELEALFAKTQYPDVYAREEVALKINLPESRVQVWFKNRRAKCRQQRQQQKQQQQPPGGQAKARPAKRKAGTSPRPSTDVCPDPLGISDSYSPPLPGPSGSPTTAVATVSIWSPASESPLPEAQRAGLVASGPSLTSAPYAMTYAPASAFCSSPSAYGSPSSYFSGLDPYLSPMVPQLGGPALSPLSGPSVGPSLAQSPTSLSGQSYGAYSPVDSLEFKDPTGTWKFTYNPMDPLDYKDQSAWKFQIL
In short: as §1

ETV1 = ETV1 (Homo sapiens, UniProt P50549 1-477); settings: protein: recombinant; tags: N-terminal GST; dsDNA, one strand shown
Chain of ETV1 (P50549 whole entry): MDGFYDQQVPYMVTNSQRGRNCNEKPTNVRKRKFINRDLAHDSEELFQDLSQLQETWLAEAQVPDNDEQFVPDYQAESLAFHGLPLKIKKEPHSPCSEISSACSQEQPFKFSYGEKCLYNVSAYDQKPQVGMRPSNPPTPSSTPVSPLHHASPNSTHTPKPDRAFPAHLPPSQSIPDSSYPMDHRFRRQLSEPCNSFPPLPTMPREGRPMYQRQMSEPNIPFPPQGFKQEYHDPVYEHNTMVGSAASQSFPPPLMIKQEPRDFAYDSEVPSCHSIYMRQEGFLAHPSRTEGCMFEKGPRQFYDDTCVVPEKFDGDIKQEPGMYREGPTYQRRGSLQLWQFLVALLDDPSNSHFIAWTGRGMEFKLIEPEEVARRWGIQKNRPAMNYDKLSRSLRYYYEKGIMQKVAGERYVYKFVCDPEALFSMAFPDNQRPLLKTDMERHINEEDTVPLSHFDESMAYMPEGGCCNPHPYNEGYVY
In short: as §1

## TCTTTA
FLI1
  binding signal: 1.22 fold enrichment (6-mer frequency, TF over GST control)
ELK1
  binding signal: 1.25 fold enrichment (6-mer frequency, TF over GST control)
GABPA
  binding signal: 1.33 fold enrichment (6-mer frequency, TF over GST control)
ERG
  binding signal: 1.29 fold enrichment (6-mer frequency, TF over GST control)
ELF1
  binding signal: 1.31 fold enrichment (6-mer frequency, TF over GST control)
EHF
  binding signal: 1.25 fold enrichment (6-mer frequency, TF over GST control)
SPI1
  binding signal: 1.32 fold enrichment (6-mer frequency, TF over GST control)
SPIB
  binding signal: 1.21 fold enrichment (6-mer frequency, TF over GST control)
ELK3
  binding signal: 1.27 fold enrichment (6-mer frequency, TF over GST control)
FEV
  binding signal: 1.22 fold enrichment (6-mer frequency, TF over GST control)
ETV5
  binding signal: 1.16 fold enrichment (6-mer frequency, TF over GST control)
HSF1
  binding signal: 1.5 fold enrichment (6-mer frequency, TF over GST control)
SPIC
  binding signal: 1.22 fold enrichment (6-mer frequency, TF over GST control)
ELF4
  binding signal: 1.21 fold enrichment (6-mer frequency, TF over GST control)
ELK4
  binding signal: 1.3 fold enrichment (6-mer frequency, TF over GST control)
ETV2
  binding signal: 1.31 fold enrichment (6-mer frequency, TF over GST control)
ELF3
  binding signal: 1.36 fold enrichment (6-mer frequency, TF over GST control)
CRX
  binding signal: 1.93 fold enrichment (6-mer frequency, TF over GST control)
ETV1
  binding signal: 1.25 fold enrichment (6-mer frequency, TF over GST control)
